Data reported in PubChem BioAssay (Tox21).
Records with an inconclusive call do not appear. Calls of active or inactive are those of the source. Calls follow the shape of the full dose curve.

Assays:
[1] = target: Acetylcholinesterase (Homo sapiens) (UniProt P22303); experiment: Acetylcholinesterase (AChE) small molecule antagonists: colormetric cell-based qHTS assay (AID 1347395); also: nearly all actives have a fitted effect of over 30% in size
Summary of the method: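 SH-SY5Y cells attached overnight, exposed to compound 30 min at 37 C, then given DTNB/acetylthiocholine; after 90 min at 37 C, colorimetric thiocholine read gives cellular AChE activity.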

[2] = target: Acetylcholinesterase (Homo sapiens) (UniProt P22303); experiment: Acetylcholinesterase (AChE) small molecule antagonists: enzyme-based qHTS assay (AID 1347397); conditions: Potency: AChE enzyme activity inhibition; outcome: AChE enzyme activity inhibition; also: nearly all actives have a fitted effect of over 55% in size
Summary of the method: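 Absorbance-based detection of thiocholine with DTNB served as the read-out. Recombinant human AChE was exposed to compound for 30 min at RT before a 10 min RT incubation with acetylthiocholine.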

[3] = target: Acetylcholinesterase (Homo sapiens) (UniProt P22303); experiment: Acetylcholinesterase (AChE) small molecule antagonists: fluorescence cell-based qHTS assay (AID 1347398); conditions: Potency: AChE activity; outcome: AChE activity; also: nearly all actives have a fitted effect of over 50% in size
Summary of the method: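 Fluorimetric cell-based assay: intact SH-SY5Y cells, 30 min compound preincubation at 37 C, acetylthiocholine substrate with thiol probe Thiolite Green, 40 min RT development, fluorescence 490/520 nm.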

[4] = target: Acetylcholinesterase (Homo sapiens) (UniProt P22303); experiment: Acetylcholinesterase (AChE) small molecule antagonists: enzyme-based qHTS assay with human liver microsomes (AID 1347399); conditions: Potency: qHTS inhibition; outcome: qHTS inhibition; also: nearly all actives have a fitted effect of over 60% in size
Summary of the method: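 Recombinant human AChE (50 mU/mL in the enzyme mix) and human liver microsomes (0.25 mg/mL final) were preincubated with compound and NADPH (0.25 mg/mL final) for 30 min at 37 C. Acetylthiocholine/DTNB was then added; thiocholine was read colorimetrically after 10 min at room temperature.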
% is scaled to controls: 0 for no effect and ±100 for the full control effect.

Acetylcholinesterase (Homo sapiens), sequence (P22303 whole entry, looked up): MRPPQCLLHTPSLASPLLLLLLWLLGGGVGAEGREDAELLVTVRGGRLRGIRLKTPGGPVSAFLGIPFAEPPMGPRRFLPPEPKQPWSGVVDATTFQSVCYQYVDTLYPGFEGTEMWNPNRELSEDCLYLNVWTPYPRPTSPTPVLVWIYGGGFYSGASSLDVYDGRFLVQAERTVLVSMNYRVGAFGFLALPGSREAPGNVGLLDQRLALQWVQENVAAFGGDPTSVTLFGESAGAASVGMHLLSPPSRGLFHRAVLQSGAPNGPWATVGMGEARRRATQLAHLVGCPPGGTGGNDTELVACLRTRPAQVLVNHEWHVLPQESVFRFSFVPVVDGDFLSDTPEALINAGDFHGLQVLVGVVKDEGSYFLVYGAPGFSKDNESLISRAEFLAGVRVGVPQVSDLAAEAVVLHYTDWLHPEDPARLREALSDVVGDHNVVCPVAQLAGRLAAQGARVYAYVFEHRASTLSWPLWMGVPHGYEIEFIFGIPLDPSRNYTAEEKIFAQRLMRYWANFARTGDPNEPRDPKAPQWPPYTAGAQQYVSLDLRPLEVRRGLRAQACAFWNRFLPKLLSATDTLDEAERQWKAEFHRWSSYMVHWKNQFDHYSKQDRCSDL

FC(F)(F)C(F)(F)C(F)(F)C(F)(F)C(F)(F)C(F)(F)C(F)(F)C(F)(F)C(F)(F)C(F)(F)F
inactive: activity, negative = inhibition [1] 0.771% [at 10.5 µM] | activity change, negative = inhibition [2] 1.63% [at 10.5 µM] | activity change, negative = inhibition [3] 1.44% [at 10.5 µM] | activity change, negative = inhibition [4] 1.12% [at 10.5 µM]

O=c1[nH]cnc2c1ncn2[C@@H]1O[C@H](CO)[C@@H](O)[C@H]1O
inactive: Potency [1] | Potency [2] | Potency [3] | Potency [4]

C#CC(C)N(C)C(=O)Nc1ccc(Cl)cc1 (stereo not given)
inactive: Potency [1] | Potency [2] | Potency [3] | Potency [4]

C/C=C(C)/C=C/C=C(C)C
inactive: Potency [1] | Potency [2] | Potency [3] | Potency [4]

CCC(N)(CO)CO
inactive: Potency [1] | Potency [2] | Potency [3] | Potency [4]

ClC/C=C/CCl
inactive: Potency [1] | Potency [2] | Potency [3] | Potency [4]

Clc1ccccn1
inactive: Potency [1] | Potency [2] | Potency [3] | Potency [4]

CC1CCC(CO)CC1 (stereo not given)
inactive: Potency [1] | Potency [2] | Potency [3] | Potency [4]

O=C(Nc1ccc(Cl)cc1)Nc1ccc(Cl)c(Cl)c1
inactive: Potency [1] | Potency [2] | Potency [3] | Potency [4]

O=C1CCCCCCCCCCC1
inactive: Potency [1] | Potency [2] | Potency [3] | Potency [4]

O=C(Nc1ccc(Cl)c(Cl)c1)C1CC1
inactive: Potency [1] | Potency [2] | Potency [3] | Potency [4]

COc1cc(C=O)ccc1O
inactive: Potency [1] | Potency [2] | Potency [3] | Potency [4]

NCCOCCO
inactive: Potency [1] | Potency [2] | Potency [3] | Potency [4]

O=C(O)c1cc(=O)[nH]c(=O)[nH]1
inactive: Potency [1] | Potency [2] | Potency [3] | Potency [4]

CCCCCCOC(=O)c1ccc(O)cc1
inactive: Potency [1] | Potency [2] | Potency [3] | Potency [4]

Cc1ccc(-n2nc(C(C)(C)C)cc2NC(=O)Nc2ccc(OCCN3CCOCC3)c3ccccc23)cc1
inactive: Potency [1] | Potency [2] | Potency [3] | Potency [4]

O=C(O)c1cccc(Cl)c1Cl
inactive: Potency [1] | Potency [2] | Potency [3] | Potency [4]

O=C1CCCCCCCCCCCC(=O)OCCO1
inactive: Potency [1] | Potency [2] | Potency [3] | Potency [4]

CCO[Si](C)(CCCOCC1CO1)OCC (stereo not given)
inactive: Potency [1] | Potency [2] | Potency [3] | Potency [4]

N#Cc1cc(NC(=O)C(=O)O)c(Cl)c(NC(=O)C(=O)O)c1
inactive: Potency [1] | Potency [2] | Potency [3] | Potency [4]

CCCCC(CC)COC(=O)/C=C/c1ccc(OC)cc1 (stereo not given)
inactive: Potency [1] | Potency [2] | Potency [3] | Potency [4]

N#Cc1ccc(CC(=O)c2cccc(C(F)(F)F)c2)cc1
inactive: Potency [1] | Potency [2] | Potency [3] | Potency [4]

NC(=O)C(=O)N/N=C/c1ccc([N+](=O)[O-])o1
inactive: Potency [1] | Potency [2] | Potency [3] | Potency [4]

COC(C)(OC)OC
inactive: Potency [1] | Potency [2] | Potency [3] | Potency [4]

CC(C)(C)C(=O)CCc1ccc(Cl)cc1
inactive: Potency [1] | Potency [2] | Potency [3] | Potency [4]

CCC(Cl)CC(Cl)C(Cl)C(Cl)C(Cl)C(C)Cl (stereo not given)
inactive: activity, negative = inhibition [1] -0.388% [at 23.6 µM] | activity change, negative = inhibition [2] -3.68% [at 23.6 µM] | activity change, negative = inhibition [3] 0.856% [at 23.8 µM] | activity change, negative = inhibition [4] 0.639% [at 23.6 µM]

CCCCN=C(N)N=C(N)N
inactive: Potency [1] | Potency [2] | Potency [3] | Potency [4]

CS(=O)(=O)c1ccc(Cl)cc1
inactive: Potency [1] | Potency [2] | Potency [3] | Potency [4]

Cc1cccnc1
inactive: Potency [1] | Potency [2] | Potency [3] | Potency [4]

Nc1c(CC(=O)O)cccc1C(=O)c1ccc(Br)cc1
inactive: Potency [1] | Potency [2] | Potency [3] | Potency [4]

Cc1ccc(Br)cc1
inactive: Potency [1] | Potency [2] | Potency [3] | Potency [4]

CCC(C)C1N=C(C)C(C)S1 (stereo not given)
inactive: Potency [1] | Potency [2] | Potency [3] | Potency [4]

Nc1cc(N)cc(C(=O)O)c1
inactive: Potency [1] | Potency [2] | Potency [3] | Potency [4]

CN1[C@@H]2CC[C@H]1CC(OC(=O)c1c[nH]c3ccccc13)C2 (stereo not given in full)
inactive: Potency [1] | Potency [2] | Potency [3] | Potency [4]

CC(C)(N)CO
inactive: Potency [1] | Potency [2] | Potency [3] | Potency [4]

CCCCCCC(C)(C)C(=O)O
inactive: Potency [1] | Potency [2] | Potency [3] | Potency [4]

SCCc1cnccn1
inactive: Potency [1] | Potency [2] | Potency [3] | Potency [4]

COc1ccccc1OCC1CNC(=O)O1 (stereo not given)
inactive: Potency [1] | Potency [2] | Potency [3] | Potency [4]

CCO[Si](CCCS)(OCC)OCC
inactive: Potency [1] | Potency [2] | Potency [3] | Potency [4]

OC[C@H]1O[C@H](O[C@H]2O[C@H](CO)[C@@H](O)[C@H](O)[C@H]2O)[C@H](O)[C@@H](O)[C@@H]1O
inactive: Potency [1] | Potency [2] | Potency [3] | Potency [4]

NCCCN(CCO)CCO
inactive: Potency [1] | Potency [2] | Potency [3] | Potency [4]

C=CC(C)(O)CC/C=C(\C)CC (stereo not given)
inactive: Potency [1] | Potency [2] | Potency [3] | Potency [4]

CC(C)(c1ccccc1)c1ccccc1
inactive: Potency [1] | Potency [2] | Potency [3] | Potency [4]

C/C=C/c1ccc(OCC)c(O)c1
inactive: Potency [1] | Potency [2] | Potency [3] | Potency [4]

Cc1ccnc2c1NC(=O)c1cccnc1N2C1CC1
inactive: Potency [1] | Potency [2] | Potency [3] | Potency [4]

Nc1cc(S(=O)(=O)O)ccc1O
inactive: Potency [1] | Potency [2] | Potency [3] | Potency [4]

Oc1cccc2cc3cccc(O)c3c(O)c12
inactive: Potency [1] | Potency [2] | Potency [3] | Potency [4]

OC1CCCCCCCCCCC1
inactive: Potency [1] | Potency [2] | Potency [3] | Potency [4]

O=C1CCCCCCCCCCCCCC1
inactive: Potency [1] | Potency [2] | Potency [3] | Potency [4]

Cc1cccc(C)c1C
inactive: Potency [1] | Potency [2] | Potency [3] | Potency [4]

O=C(O)c1ccc2c(c1)C(=O)OC2=O
inactive: Potency [1] | Potency [2] | Potency [3] | Potency [4]

NCCS(=O)(=O)O
inactive: Potency [1] | Potency [2] | Potency [3] | Potency [4]

Oc1cc2ccccc2cc1O
inactive: Potency [1] | Potency [2] | Potency [3] | Potency [4]

Cc1c(C(N)=O)cc([N+](=O)[O-])cc1[N+](=O)[O-]
inactive: Potency [1] | Potency [2] | Potency [3] | Potency [4]

CC1=CC[C@@H](C(C)(C)O)CC1
inactive: Potency [1] | Potency [2] | Potency [3] | Potency [4]

Cc1ccc(S(=O)(=O)O)cc1C
inactive: Potency [1] | Potency [2] | Potency [3] | Potency [4]

CCCCNC(=O)NCCCC
inactive: Potency [1] | Potency [2] | Potency [3] | Potency [4]

CC(=O)c1ccc2ccc3ccccc3c2c1
inactive: Potency [1] | Potency [2] | Potency [3] | Potency [4]

Nc1ccn([C@@H]2O[C@H](CO)[C@@H](O)[C@@H]2O)c(=O)n1
inactive: Potency [1] | Potency [2] | Potency [3] | Potency [4]

CCC(O)OCCCOC (stereo not given)
inactive: Potency [1] | Potency [2] | Potency [3] | Potency [4]
